Reference: PubChem BioAssay AID1053180 (Broad Institute, 2014)
Among all 9,600 compounds or so, about 20 (0.2%) were called active. This excerpt belongs to a sample that is enriched for actives. A number with no mark means an inactive call.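 Rule for the calls: active = highest normalized replicate activity of 15 or more, or at least half the replicates reach 15 or more; inactive = neither condition met.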

Assay: Pax4 mRNA upregulation in alpha cells – RT-PCR, mouse alpha TC1 cells, single point, primary screen (AID 1053180);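 note: Pax4 Ct normalized to GAPDH with activation seen as lower delta delta Ct; plate controls were plate neutral control wells for no effect and Pax4 plasmid positive control for full effect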
Settings: Pax4 mRNA qPCR, 6 days, at 10 µM, active compounds read high, 100% = Pax4 plasmid added at qPCR

SMILES | activation
COc1ccc2c3c(n(C)c2c1)[C@H](CO)N(S(=O)(=O)c1ccc(C)cc1)CC31CCN(C)CC1 | 0.052%
Cc1cccc(-c2ccc(C3[C@@H]4CN(C(=O)Nc5ccc(F)cc5)C[C@H]3N4)cc2)c1 (some centres not stated) | 0.272%
Cc1ccc(S(=O)(=O)Nc2cccc3c2O[C@@H](CN(C)C(=O)Nc2ccc(C(F)(F)F)cc2)[C@@H](C)CN([C@H](C)CO)C3=O)cc1 | 0.002%
O=C(C[C@@H]1CC[C@@H]2[C@H](COC[C@@H](O)CN2CCC(F)(F)F)O1)NCc1ccc2c(c1)OCO2 | -0.005%
COc1cccc(C#Cc2ccc([C@H]3[C@H](CO)N4C(=O)CN(C(=O)Cc5cccnc5)C[C@@H]34)cc2)c1 | 0%
COc1ccc2c3c(n(C)c2c1)[C@@H](CO)N(CC1CC1)CC31CN(C(=O)c2ccc3c(c2)OCO3)C1 | 8.42% (active)
O=C(Nc1ccc2c(c1)[C@@H]1C[C@@H](CC(=O)N3CCCCC3)O[C@H](CO)[C@@H]1O2)NC1CCCCC1 | 0.012%
O=C(NC1CCCC1)[C@@H]1[C@@H](CO)[C@@H]2Cn3c(ccc(C4=CCCCC4)c3=O)[C@H]1N2CC1CC1 | 0%
C/C=C/c1ccc([C@@H]2[C@H](CO)N3CCCCN(S(=O)(=O)c4ccc(OC)cc4)C[C@@H]23)cc1 | 0.0005%
O=S(=O)(c1ccc(F)cc1)N1CCCCN2[C@H](CO)[C@H](c3ccc(-c4cncnc4)cc3)[C@H]2C1 | 0.001%
COCCN(C[C@H]1N[C@H](CO)[C@@H]1c1ccccc1)C(=O)NC1CCCC1 | 0.002%
CN(C)CC(=O)N1[C@H](CO)[C@@H](c2ccc(C#CC3CCCCC3)cc2)[C@@H]1C#N | 0.005%
COc1ccc2c3c(n(C)c2c1)[C@H](CO)N(CC1CC1)CC31CN(C(=O)c2ccc3c(c2)OCO3)C1 | 0.0045%
CC(C)[C@H]1COCn2nncc2CC[C@H](C)C(=O)N1 | 0.0005%
CN(C)C(=O)c1ccc(-c2ccc([C@@H]3[C@@H](CO)N4C(=O)CN(C(=O)CC5CC5)C[C@H]34)cc2)cc1 | 0.005%
CC(C)CC#Cc1ccc([C@H]2[C@@H](CO)N3CCCCN(C(=O)Nc4ccccc4)C[C@@H]23)cc1 | 0.0025%
C[C@H]1CN([C@@H](C)CO)C(=O)c2cccc(NC(=O)c3cnccn3)c2O[C@@H]1CN(C)C(=O)NC1CCCCC1 | 0.0055%
CN(C)CC(=O)N1[C@H](C(=O)Nc2nccs2)[C@@H](CO)[C@@H]2Cn3c(ccc(C4=CCCCC4)c3=O)[C@@H]21 | 0%
CN(C)C(=O)C[C@H]1C[C@@H]2c3cc(NC(=O)Nc4ccc(F)cc4)ccc3O[C@@H]2[C@@H](CO)O1 | 0.013%
COc1ccccc1-c1ccc([C@H]2[C@@H](CO)N[C@@H]2CNC(=O)C2CC2)cc1 | 0.001%
O=C(C1CCOCC1)N1CC(=O)N2[C@H](CO)[C@@H](c3ccc(/C=C/c4ccccc4)cc3)[C@H]2C1 | 0.002%

SMILES | activation
COc1ccccc1-c1ccc(C2[C@@H]3CN(Cc4cccc(F)c4)C[C@H]2N3)cc1 (some centres not stated) | 0.062%
CN(C)C(=O)c1cccc(-c2ccc([C@@H]3[C@@H](CO)N4CCCCN(CC5CCOCC5)C[C@@H]34)cc2)c1 | 0.001%
CN1C(=O)c2cc(NC(=O)C3CCOCC3)ccc2OC[C@@H]2O[C@H](CC(=O)NCCc3ccncc3)CC[C@H]21 | 0.0015%
O=C(C1CCOCC1)N1CC(=O)N2[C@H](C1)[C@@H](c1ccc(-c3cccnc3)cc1)[C@@H]2CO | 0%
CN1C(=O)c2cc(NC(=O)c3cscn3)ccc2OC[C@H]2O[C@H](CC(=O)NCc3ccc(Cl)c(Cl)c3)CC[C@@H]21 | 0.0025%
CNC[C@@H]1Oc2cc(C#Cc3ccccc3OC)ccc2S(=O)(=O)N([C@H](C)CO)C[C@H]1C | 10.4% (active)
C[C@@H]1CN([C@@H](C)CO)C(=O)c2ccccc2-c2ccccc2CO[C@@H]1CN(C)C(=O)NC1CCCCC1 | -0.0015%
COc1ccc(S(=O)(=O)Nc2ccc3c(c2)C(=O)N([C@@H](C)CO)C[C@H](C)[C@H](CN(C)S(=O)(=O)c2ccc(Cl)cc2)OCCCC[C@H](C)O3)cc1 | 0.0535%
COc1cccc(S(=O)(=O)N[C@H]2CC[C@@H](CC(=O)NC3Cc4ccccc4C3)O[C@@H]2CO)c1 | 0.0015%
O=C(C[C@H]1CC[C@H]2[C@@H](COC[C@H](O)CN2Cc2ccc3c(c2)OCO3)O1)N1CCCCC1 | 0.0435%
COc1cccc(-c2cccc(-c3nc(C(=O)O)cc4c3[C@@H](CCO)N(S(=O)C(C)(C)C)C4)c2)c1 (some centres not stated) | 0%
CC(C)NC(=O)Nc1ccc2c(c1)C(=O)N([C@H](C)CO)C[C@H](C)[C@@H](CN(C)C(=O)C1CCCCC1)OCCCC[C@H](C)O2 | -0.0015%
O=C(O)[C@H]1[C@H](CO)[C@H]2Cn3c(ccc(-c4cccc(F)c4)c3=O)[C@H]2N1C(=O)c1ccccn1 | 0.0005%
CCS(=O)(=O)N1Cc2cc(C(=O)NCCOC)nc(-c3cccc(-c4ccncc4)c3)c2[C@H]1CCO | 0%
CCS(=O)(=O)Nc1ccc2c(c1)C(=O)N(C)[C@H]1CC[C@H](CC(=O)NCCCN3CCOCC3)O[C@H]1CO2 | 0%
C[C@@H]1CN([C@H](C)CO)C(=O)c2cc(NS(=O)(=O)c3ccccc3)ccc2O[C@@H](C)CCCCO[C@@H]1CN(C)C(=O)C1CCCCC1 | -0.001%
COCC(=O)N1[C@H](CO)[C@@H]2c3ccccc3N(C)C[C@@H]21 | 0.0025%
COCC(=O)N1C[C@@H](C)[C@@H](OC)CN(C)C(=O)c2ccc(NC(=O)Nc3cccc(F)c3)cc2OC[C@H]1C | -0.0005%
CO[C@H]1CN(C)C(=O)c2cc(NC(=O)C3CCOCC3)ccc2OC[C@H](C)NC[C@@H]1C | 0.0005%
C[C@H]1CN([C@@H](C)CO)C(=O)c2ccccc2-c2ccccc2CO[C@H]1CN(C)Cc1ccc2c(c1)OCCN2C | 0.073%
Cc1noc(C)c1S(=O)(=O)N(C)C[C@H]1Oc2ccc(NC(=O)c3ccncc3)cc2CC(=O)N([C@H](C)CO)C[C@H]1C | -0.009%
